# Yp Topo-I inh: Y. pestis Topo-I inhibition via cleavage products; Y. pestis Topo-I cleavage product accumulation, plate reader; activity, % at 10 µM; 360,000 tested, 0.064% active; AID 504884; in the data active = activity above about 50%, passing the limit was not always enough
# Mtb hypoxia inh: Mtb hypoxia fluorescent reporter inhibition. M. tuberculosis hypoxia-regulated fluorescent reporter, fluorescence. fluorescence inhibition, % (test concentration not listed). 300,000 tested, 0.1% active. AID 1159583; in the data active = fluorescence inhibition mostly above about 23%, no sharp cut-off; inactive = mostly below about 17%
# Vc quorum ag: induces V. cholerae light production without autoinducers. 350,000 tested, 0.16% active. V. cholerae BH1578 lux reporter, luminescence, 6 h. AID 588436. activation, % at 18.7 µM; in the data active = activation mostly above about 9.7%, no sharp cut-off
# Hits are given with their value; i = inactive; nt = no result given. Hits are enriched below; roughly 0.29% of the tested compounds scored in any of these assays.
SMILES,Yp Topo-I inh,Mtb hypoxia inh,Vc quorum ag
CC(=O)OCC(=O)[C@@]12OC(C)(C)OC1CC1C3CC(F)C4=CC(=O)C=CC4(C)[C@@]3(F)C(O)CC12C (some centres not stated),nt,i,nt
COc1ccc(C/C(N)=N/OC(=O)c2cccs2)cc1,i,i,i
O=C(COC(=O)C1CC1)Nc1ccc(Oc2ccccc2)cc1,i,i,i
COc1ccc(CNC(=O)/C=C/c2ccc(OCCCF)cc2)cc1,i,nt,i
Cc1ccc(OC(=O)CCC(=O)Oc2ccc(C)cc2C)c(C)c1,60,i,i
CCOC(=O)CC1C(=O)NCCN1C(=O)c1ccc(F)cc1F (configuration not stated),i,i,i
CC1SC(=NN=C2CCC(C(C)(C)C)CC2)NC1=O (configuration not stated),nt,i,nt
C/C(=C1/SC(N2CCCC2)=NC1=O)c1ccc(Br)cc1,i,76,i
CC(=O)c1nn(-c2ccc(Cl)cc2)cc1C(=O)c1ccc(C)cc1,i,47,i
COc1ccc(CC(=O)Oc2ccc(C)cc2C)cc1,i,i,i
O=C(Nc1cccc(-c2ccc(N3CCOCC3)nn2)c1)c1ccc(Cl)cc1,i,i,i
CCn1c(SCC(=O)Nc2ccccc2)nnc1-c1cccs1,i,i,i
CS(=O)(=O)c1ccc([C@@H](O)[C@@H](CO)NC(=O)C(Cl)Cl)cc1,i,nt,i
COc1ccc(CCNC(=O)/C=C/c2ccc(S(=O)(=O)N3CCOCC3)cc2)cc1,i,i,i
O=C(NCc1ccccn1)C(=O)NCC1OCCN1S(=O)(=O)c1ccc(F)cc1 (configuration not stated),i,i,i
Cc1cc(C(=O)Cn2nc(C(=O)O)c3ccccc3c2=O)c(C)n1-c1ccc(OC(F)F)cc1,68,i,i
O=c1[nH]c(=O)n(Cc2ccccc2)c2nc(-c3ccco3)cc(C(F)(F)F)c12,i,i,27
COc1ccc(C(=O)OCC(=O)NC2CCCC2)cc1OC,i,i,i
COc1ccc2oc(C(=O)OCC(=O)NC3CCCC3)c(C)c2c1,i,i,i
O=C(C=Cc1ccc(O)c(O)c1)OCCc1ccccc1,nt,i,nt
COc1ccc(S(=O)(=O)N2CCC(C(=O)Nc3cc(Cl)ccc3N3CCOCC3)CC2)cc1OC,i,i,i
CN(Cc1ccccc1NCC(=O)Nc1ccccc1C#N)C1CCCCC1,i,i,i
O=C(COc1ccccc1[N+](=O)[O-])NN=Cc1ccccn1,nt,i,nt
CON=CC(NC(=O)c1ccc(C(F)(F)F)cc1)C(=O)OC (configuration not stated),nt,i,nt
Cc1noc(C)c1NC(=O)Nc1ccc2c(c1)CC(=O)N([C@@H](C)CO)C[C@@H](C)[C@@H](CN(C)C(=O)Nc1cccc3ccccc13)O2,i,nt,i
SMILES,Yp Topo-I inh,Mtb hypoxia inh,Vc quorum ag
N#CC(=NNc1ccc([N+](=O)[O-])cc1)C(=N)N1CCCCC1,nt,42,nt
CC(=O)OCC1=C(C(=O)O)N2C(=O)[C@@H](NC(=O)Cc3ccccc3)[C@H]2SC1,i,nt,i
CCOC(=O)CSc1nc2ccccc2c(=O)n1CC1CCCC1,58,nt,i
O=C(CCCOc1ccc(Cl)cc1Cl)Nc1ccccc1C(=O)O,i,34,i
CN(CC(=O)Nc1ccccc1Br)C(=O)c1ccccc1Sc1ccccc1C#N,i,25,i
CC(C)(C)c1csc(NN=Cc2ccc(O)cc2)n1,nt,34,nt
Cc1cccc(NC(=O)c2nc[nH]c2C(=O)NC(CC(C)C)C(=O)OCc2ccccc2)c1 (configuration not stated),nt,i,nt
CCOc1ccc2nc(SCC(=O)NCc3ccc(OC)c(OC)c3)[nH]c2c1,i,i,i
CCCOc1ccccc1C=NNC(=O)C1CC1,nt,i,nt
Cc1ccc(CNC(=O)CNC(=O)[C@@H]2Cc3ccccc3CN2C(=O)OC(C)(C)C)cc1,i,i,i
CCC12CN3CCN(CC(C3)C1=NNC(=O)c1ccc(F)cc1)C2,nt,i,nt
Cc1ccc(-n2c(C)cc(C(=O)Cn3nc(C(=O)O)c4ccccc4c3=O)c2C)cc1,79,i,i
O=C(O)COc1ccccc1C=NNC(=O)c1cccc(S(=O)(=O)N2CCOCC2)c1,nt,i,nt
CC1=CC(=C2C(=O)NC(=S)NC2=O)C=C(C(F)(F)F)N1Cc1ccccc1,i,i,267
O=C(Cc1ccccc1)NC1CCCCC1,i,nt,i
O=C(COc1ccc(Cl)cc1Cl)Nc1ccc(C(=O)Nc2ccccc2C(=O)O)cc1,i,i,i
Cc1cccc(N2CCN(C(=O)C3CCC(=O)N(C4CC4)C3)CC2)c1C (configuration not stated),i,i,i
CN(C)c1ccc(S(=O)(=O)N2CCCCC2)cc1NC(=O)CCNC(=O)c1ccccc1Cl,i,23,i
CCOc1ccc2oc(C(=O)OCC(=O)N3C(C)CCCC3C)c(C)c2c1 (configuration not stated),i,25,i
COc1ccc(S(=O)(=O)N2CCCCCC2)cc1NC(=O)CCNC(=O)c1ccccc1Cl,i,nt,i
CCOc1ccc2oc(C(=O)OCC(=O)NC3CCCCC3)c(C)c2c1,i,32,i
CC=NNC(=O)CCCC(=O)NN=CC,nt,i,nt
COc1cc2ccccc2cc1C(=O)NN=Cc1cccnc1,nt,48,nt
COc1ccc(-n2c(C)cc(C(=O)Cn3nc(C(=O)O)c4ccccc4c3=O)c2C)cc1,i,i,i
Cc1cccc(C)c1NC(=O)CN(C)C(=O)c1ccccc1Sc1ccccc1C#N,i,i,i
SMILES,Yp Topo-I inh,Mtb hypoxia inh,Vc quorum ag
C#CCSc1nnnn1-c1ccc(OCC)cc1,i,i,607
Cc1ccc(S(=O)(=O)CCC(=O)OCCOc2ccc(Br)cc2)cc1,i,nt,i
O=C(/C=C/c1ccc(S(=O)(=O)N2CCOCC2)cc1)NCCc1ccc(C(F)(F)F)cc1,i,25,i
COc1ccc(Cl)cc1NC(=O)NCc1ccccn1,i,i,i
CC(CC(=O)NC1CCCCCC1)=NNC(=O)c1cnccn1,nt,i,nt
COc1ccc(NC(=O)CCS(=O)(=O)c2ccc3c(c2)CCN3C(C)=O)cc1,i,i,i
CS(=O)(=O)c1ccc(C(O)C(CO)NC(=O)C(Cl)Cl)cc1 (configuration not stated),nt,80,nt
O=C(NCC1CCCO1)c1ccccc1-c1nc(-c2ccc(Cl)cc2)no1 (configuration not stated),i,i,i
O=C(ON=C(c1ccccc1)c1ccncc1)c1ccc(F)cc1,nt,i,nt
COc1ccc(CNC(=O)C2CCN(C(=O)[C@@H](CC(C)C)NC(=O)OC(C)(C)C)CC2)cc1,i,i,17
O=C(COC(=O)c1ccccc1)NC1CCCCCC1,i,i,i
CCn1c(SCC(=O)NC(C)C)nnc1-c1cccs1,i,nt,17
CC(=O)OCC(=O)[C@@]12OC(C)(C)O[C@@H]1C[C@H]1[C@@H]3C[C@H](F)C4=CC(=O)C=C[C@]4(C)[C@@]3(F)[C@@H](O)C[C@@]12C,nt,nt,21
CC(C)(C)c1csc(N/N=C/c2cccnc2)n1,i,nt,i
COC(=O)C1=C(C(=O)OC)C2N(C)c3ccccc3[C@@]23CC(CO)N=C3N1 (some centres not stated),nt,i,nt
COc1cc(SC)ccc1C(=O)OCC(=O)NC1CCCCC1,i,i,i
CC1=CC(=C2C(=O)NC(=O)NC2=O)C=C(C(F)(F)F)N1Cc1ccccc1,i,i,i
CC(=O)OCC1=C(C(=O)O)N2C(=O)C(NC(=O)COc3ccc(F)cc3)C2SC1 (configuration not stated),i,37,i
